Screens from PubChem.
Hits are enriched below; roughly 32% of the tested compounds scored in any of these assays.
CYP2C19 inh: blockers of cytochrome P450 2C19 activity – biochemical, luminescence, ADME assay, primary screen; CYP2C19 Supersomes, luciferin-H EGE luminescence, 30 min; 96,000 compounds, 21% hits; AID 778, 2007; inhibition, % at 5 µM;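 active means CYP2C19 inhibition above a set limit at 5 µM in the primary screen, cut at about 50% in these data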;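 further: plate controls were negative control wells for no effect and 2.5 mM tranylcypromine positive control for full effect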
Target sequence (P33261 whole entry, looked up): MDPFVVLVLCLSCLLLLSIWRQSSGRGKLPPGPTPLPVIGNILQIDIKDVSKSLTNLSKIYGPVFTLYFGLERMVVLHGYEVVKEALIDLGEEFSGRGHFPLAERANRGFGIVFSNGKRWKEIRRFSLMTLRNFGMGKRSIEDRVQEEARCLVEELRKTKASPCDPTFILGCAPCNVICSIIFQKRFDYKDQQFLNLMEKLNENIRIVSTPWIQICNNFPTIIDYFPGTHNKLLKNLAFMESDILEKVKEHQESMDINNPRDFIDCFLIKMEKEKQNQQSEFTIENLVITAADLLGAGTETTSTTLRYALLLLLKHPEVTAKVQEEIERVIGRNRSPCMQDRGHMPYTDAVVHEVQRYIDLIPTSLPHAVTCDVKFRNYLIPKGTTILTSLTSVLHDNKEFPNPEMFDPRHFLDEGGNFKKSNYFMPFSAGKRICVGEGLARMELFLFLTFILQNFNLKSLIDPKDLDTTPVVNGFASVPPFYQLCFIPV
CYP2C19 activ: human CYP2C19 activators, primary screen, biochemical, luminescence. recombinant CYP2C19, luciferin-H EGE luminescence; active compounds read high; 0 = fully inhibited enzyme, 1 = untreated enzyme. 96,000 tested, under 10 active. activation factor at 5 µM;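 active means activation factor of at least 2 at 5 µM in the primary screen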;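 further: 0 = wells with 2.5 mM tranylcypromine and 1 = vehicle-only wells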
PostGolgi ctrl: growth inhibition of yeast control strain, primary screen, counter-screen for post-Golgi transport modulator project; inhibition, % at 10 µM; AID 738, 2007; efflux-deficient yeast background strain, growth absorbance A615, 16 h; 98,000 compounds, 5% hits
CYP2C9 inhib: blockers of cytochrome P450 2C9 activity – biochemical, luminescence, ADME assay, primary screen; P11712; CYP2C9 Supersomes, luciferin-H conversion; 96,000 compounds, 20% hits; inhibition, % at 5 µM;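 active means blocking of liver enzyme CYP2C9 beyond about 50% at 5 µM, limit read from the data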
CYP2C9 activ: human CYP2C9 activators, primary screen, biochemical, luminescence; recombinant CYP2C9, luciferin-H conversion; active compounds read high; factor 1 = untreated enzyme, 0 = blocked; 96,000 compounds, 1.4% hits; activation factor at 5 µM; AID 1024, 2008; Cytochrome P450 2C9 (Homo sapiens), P11712;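 active means activation factor of 2 or more for CYP2C9 at a 5 µM dose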;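 further: 0 = sulfaphenazole-blocked wells and 1 = vehicle-only wells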
PostGolgi yeast: phenotypic screen on post-Golgi transport, primary screen; post-Golgi transport phenotypic cell assay; 98,000 compounds, 0.9% hits; inhibition, % at 10 µM;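 further: yeast cells grown in 1536-well plates; yeast grown about 18 h at 30C before absorbance read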
* marks the source's active call; other numbers are inactive results; nt = no result shown. Unless noted, no stated cut-off is given here; in the data, active means inhibition above about 30%; inactive means the rest.

SMILES	CYP2C19 inh	CYP2C19 activ	PostGolgi ctrl	CYP2C9 inhib	CYP2C9 activ	PostGolgi yeast
CC(C(=O)NCc1cccnc1)N1C(=O)c2ccccc2C1=O (stereo unspecified)	nt	nt	2.7	nt	nt	8.8
CCn1c(N2CCN(S(=O)(=O)c3ccccc3C(F)(F)F)CC2)nc2ccccc21	68.9*	0.3	21.5	-15.2	1.2	15.1
CCn1c(SCC(=O)Nc2nc(C)cs2)nnc1-c1ccoc1C	75.3*	0.2	11.9	31.0	0.7	0.5
O=C(Nc1nccs1)C12CC3CC(C1)CC(C(=O)Nc1nccs1)(C3)C2	91.3*	0.1	9.4	81.2*	0.2	23.2
Cc1ccc(-c2nn(CC(=O)Nc3cccnc3)c(=O)c3ccccc23)cc1	15.7	0.8	0.2	80.9*	0.2	-6.9
Cc1onc(-c2ccccc2Cl)c1-c1nc(-c2ccccn2)no1	32.0	0.7	17.6	97.2*	0	6.9
C=CC[N+]1(CC#CCOC(c2ccccc2)c2ccccc2)CCOCC1	-16.8	1.2	-4.9	-12.8	1.1	-3.9
CCOc1ccc2nc(-c3ccccc3)nc(SCC(=O)Nc3ncc(C)s3)c2c1	-2.6	1	-3.4	4.4	1	-15.9
Cc1ccc(-c2nn(Cc3ccccc3)cc2/C=C/C(=O)O)cc1C	75.8*	0.2	-4.8	45.4	0.5	-5.0
COc1ccccc1C(=O)Nc1cc2c(ccc3ccccc32)oc1=O	nt	nt	2.4	nt	nt	-0.6
O=C1CCCc2c1cc(C(=O)Nc1ccc(Br)cn1)c(=O)n2-c1ccccc1	-12.9	1.1	12.5	36.6	0.6	0.1
O=C(NC(=S)Nc1ccc2[nH]ncc2c1)c1ccccc1	99.4*	0	5.8	95.2*	0	-11.3
CCn1c(C(C)NC(=O)c2cccs2)nc2ccccc21 (stereo unspecified)	33.0	0.7	23.2	51.8*	0.5	-7.0
Cc1occc1-c1nc(-c2ccncc2)no1	97.6*	0	1.5	68.1*	0.3	-4.8
O=C1Nc2ccccc2C12NCCc1c2[nH]c2ccccc12 (stereo unspecified)	44.4	0.6	-6.2	27.1	0.7	3.4
Cc1nc2nc(-c3cccnc3)[nH]n2c(=O)c1C	26.7	0.7	9.1	30.9	0.7	-0.5
Cc1ccc(-n2ncc(N(C)C)c(Cl)c2=O)cc1	14.7	0.9	11.8	-5.3	1.1	-9.4
COC(=O)/C(=C/Nc1cccc2ccccc12)[N+](=O)[O-]	55.2*	0.4	1.9	13.2	0.9	1.9
Cc1ccc(C2C3=C(CC(C)(C)CC3=O)N(CCN3CCOCC3)C3=C2C(=O)CC(C)(C)C3)cc1	-10.4	1.1	10.4	-6.5	1.1	-3.7
O=C(CN(C(=O)CSc1nc2ccccc2o1)c1cccc(F)c1)NC1CCCCC1	74.2*	0.3	7.0	62.6*	0.4	1.8
CN(C)C(=O)CSc1nc2ccccc2c(=O)[nH]1	-13.0	1.1	27.5	-11.9	1.1	4.8
CCOC(=O)c1sc(C)c2c1NC(c1ccc(Cl)cc1)NC2=O (stereo unspecified)	11.9	0.9	-10.3	53.3*	0.5	-2.6
NC(=O)NC(=O)COC(=O)CCCc1c[nH]c2ccccc12	33.7	0.7	6.5	0.0	1	9.2
Clc1ccc(SCCn2ccnc2)cc1	89.7*	0.1	-2.6	59.9*	0.4	3.1
COc1ccc(C(=O)NC(=S)N(Cc2ccccc2)Cc2ccccc2)cc1	21.5	0.8	17.4	46.2	0.5	-9.8
SMILES	CYP2C19 inh	CYP2C19 activ	PostGolgi ctrl	CYP2C9 inhib	CYP2C9 activ	PostGolgi yeast
CCCCNC(=O)Cn1c2c(c(-c3ccccc3Cl)cc1=O)CCC2	61.0*	0.4	0.3	78.5*	0.2	7.4
CCCC(C(=O)NCc1ccco1)N(C(=O)CNS(=O)(=O)c1ccc(Cl)cc1)C1CCCC1 (stereo unspecified)	91.7*	0.1	0.7	80.2*	0.2	-0.9
CCOC(=O)N1CCC(NC(=O)c2cccc3c2C(=O)N(Cc2cccnc2)C3)CC1	14.7	0.9	9.9	56.5*	0.4	-2.7
CC(=O)Nc1sc2c(c1CN1CCN(c3ccc(F)cc3)CC1)CCCC2	86.2*	0.1	10.2	29.5	0.7	2.8
CCn1nnnc1Oc1ccc(Cl)cc1	35.6	0.6	6.0	-3.1	1	7.6
COc1ccc(C(=O)Cn2nnc(-c3ccccc3NC(=O)c3ccco3)n2)cc1	9.9	0.9	10.2	16.6	0.8	1.2
COc1cccc(NC(=O)CCc2nc(-c3ccccc3F)no2)c1	26.3	0.7	-0.5	60.1*	0.4	-12.9
Cc1ccc(CC2CC(=O)N(CCc3ccc4c(c3)OCO4)C2=O)cc1 (stereo unspecified)	10.4	0.9	29.1	9.9	0.9	6.6
Cc1ccc(NC(=O)c2ccccc2OCC(=O)c2ccccc2)cc1	25.3	0.7	7.6	17.2	0.8	2.1
CC(=O)c1cccc(NC(=O)C2CCN(S(C)(=O)=O)CC2)c1	15.1	0.8	23.3	-4.6	1	-1.0
Cc1cc(NC(=O)c2c(Cl)cnn2C)no1	-3.7	1	-1.8	-10.5	1.1	3.7
N#C/C(=C/c1ccccc1)c1nn(CCO)c(N)c1C#N	94.1*	0.1	19.3	76.6*	0.2	-4.3
O=C(CN1C2=NCCN2c2ccccc21)c1ccco1	-6.6	1.1	5.6	-6.7	1.1	-3.6
Cc1noc(C)c1C(c1ccccc1)c1ccccc1	94.4*	0.1	13.8	76.2*	0.2	4.2
COCCOc1cc(Nc2nnc(C(F)(F)F)s2)c(Cl)cc1Cl	65.7*	0.3	32.3*	91.7*	0.1	20.7
COc1ccc(-c2cc(-c3ccccc3)c(C#N)c(S(C)=O)n2)cc1 (stereo unspecified)	47.1	0.5	18.1	68.3*	0.3	-1.8
Cc1cnc(C(=O)N2CCN(S(=O)(=O)c3ccc4ccccc4c3)CC2)cn1	22.7	0.8	8.2	-15.4	1.2	-4.1
COC(=O)CSc1snnc1-c1ccc(Cl)cc1Cl	76.7*	0.2	5.8	36.1	0.6	7.3
CCn1cc(C(=O)OCC(=O)Nc2cccc(S(=O)(=O)N3CCOCC3)c2)c(=O)c2ccc(C)nc21	36.9	0.6	5.8	67.1*	0.3	-10.9
COC(=O)c1ccccc1NC(=O)Cn1cc2c(n1)CCC(C)C2 (stereo unspecified)	12.7	0.9	9.8	60.6*	0.4	2.3
CCOc1ccc(-n2c(=O)c3c4c(sc3n(CC(=O)NCc3ccco3)c2=O)CCC4)cc1	2.0	1	7.7	18.3	0.8	0.3
COCCNC(=O)C1CC(=O)N(CCc2ccccc2)C1 (stereo unspecified)	22.4	0.8	1.5	-13.0	1.1	-6.1
COc1ccc(S(=O)(=O)N2CCN(c3ccccc3OC)CC2)cc1OC	80.0*	0.2	12.0	6.0	0.9	-0.6
